Results from the supplement of paper PMC11732987, “Enantioselective OTUD7B fragment discovery through chemoproteomics screening and high-throughput optimisation” (Communications Chemistry, 2025).

How the values were obtained:
Assay in all cases: log2 ratio of Biotin-Ahx-Ub-VS probe labelling (fragment/DMSO); higher = less target engagement (more negative = stronger competition), active = hit call of the paper (q ≤ 0.05, log2 ratio ≤ -1)
Settings in all cases: compound concentration: 200 uM; treatment time: 3 h
USP34 = USP34 (UniProt Q70CQ2)
Sequence of USP34 (Q70CQ2 whole entry, the tested form may be a part): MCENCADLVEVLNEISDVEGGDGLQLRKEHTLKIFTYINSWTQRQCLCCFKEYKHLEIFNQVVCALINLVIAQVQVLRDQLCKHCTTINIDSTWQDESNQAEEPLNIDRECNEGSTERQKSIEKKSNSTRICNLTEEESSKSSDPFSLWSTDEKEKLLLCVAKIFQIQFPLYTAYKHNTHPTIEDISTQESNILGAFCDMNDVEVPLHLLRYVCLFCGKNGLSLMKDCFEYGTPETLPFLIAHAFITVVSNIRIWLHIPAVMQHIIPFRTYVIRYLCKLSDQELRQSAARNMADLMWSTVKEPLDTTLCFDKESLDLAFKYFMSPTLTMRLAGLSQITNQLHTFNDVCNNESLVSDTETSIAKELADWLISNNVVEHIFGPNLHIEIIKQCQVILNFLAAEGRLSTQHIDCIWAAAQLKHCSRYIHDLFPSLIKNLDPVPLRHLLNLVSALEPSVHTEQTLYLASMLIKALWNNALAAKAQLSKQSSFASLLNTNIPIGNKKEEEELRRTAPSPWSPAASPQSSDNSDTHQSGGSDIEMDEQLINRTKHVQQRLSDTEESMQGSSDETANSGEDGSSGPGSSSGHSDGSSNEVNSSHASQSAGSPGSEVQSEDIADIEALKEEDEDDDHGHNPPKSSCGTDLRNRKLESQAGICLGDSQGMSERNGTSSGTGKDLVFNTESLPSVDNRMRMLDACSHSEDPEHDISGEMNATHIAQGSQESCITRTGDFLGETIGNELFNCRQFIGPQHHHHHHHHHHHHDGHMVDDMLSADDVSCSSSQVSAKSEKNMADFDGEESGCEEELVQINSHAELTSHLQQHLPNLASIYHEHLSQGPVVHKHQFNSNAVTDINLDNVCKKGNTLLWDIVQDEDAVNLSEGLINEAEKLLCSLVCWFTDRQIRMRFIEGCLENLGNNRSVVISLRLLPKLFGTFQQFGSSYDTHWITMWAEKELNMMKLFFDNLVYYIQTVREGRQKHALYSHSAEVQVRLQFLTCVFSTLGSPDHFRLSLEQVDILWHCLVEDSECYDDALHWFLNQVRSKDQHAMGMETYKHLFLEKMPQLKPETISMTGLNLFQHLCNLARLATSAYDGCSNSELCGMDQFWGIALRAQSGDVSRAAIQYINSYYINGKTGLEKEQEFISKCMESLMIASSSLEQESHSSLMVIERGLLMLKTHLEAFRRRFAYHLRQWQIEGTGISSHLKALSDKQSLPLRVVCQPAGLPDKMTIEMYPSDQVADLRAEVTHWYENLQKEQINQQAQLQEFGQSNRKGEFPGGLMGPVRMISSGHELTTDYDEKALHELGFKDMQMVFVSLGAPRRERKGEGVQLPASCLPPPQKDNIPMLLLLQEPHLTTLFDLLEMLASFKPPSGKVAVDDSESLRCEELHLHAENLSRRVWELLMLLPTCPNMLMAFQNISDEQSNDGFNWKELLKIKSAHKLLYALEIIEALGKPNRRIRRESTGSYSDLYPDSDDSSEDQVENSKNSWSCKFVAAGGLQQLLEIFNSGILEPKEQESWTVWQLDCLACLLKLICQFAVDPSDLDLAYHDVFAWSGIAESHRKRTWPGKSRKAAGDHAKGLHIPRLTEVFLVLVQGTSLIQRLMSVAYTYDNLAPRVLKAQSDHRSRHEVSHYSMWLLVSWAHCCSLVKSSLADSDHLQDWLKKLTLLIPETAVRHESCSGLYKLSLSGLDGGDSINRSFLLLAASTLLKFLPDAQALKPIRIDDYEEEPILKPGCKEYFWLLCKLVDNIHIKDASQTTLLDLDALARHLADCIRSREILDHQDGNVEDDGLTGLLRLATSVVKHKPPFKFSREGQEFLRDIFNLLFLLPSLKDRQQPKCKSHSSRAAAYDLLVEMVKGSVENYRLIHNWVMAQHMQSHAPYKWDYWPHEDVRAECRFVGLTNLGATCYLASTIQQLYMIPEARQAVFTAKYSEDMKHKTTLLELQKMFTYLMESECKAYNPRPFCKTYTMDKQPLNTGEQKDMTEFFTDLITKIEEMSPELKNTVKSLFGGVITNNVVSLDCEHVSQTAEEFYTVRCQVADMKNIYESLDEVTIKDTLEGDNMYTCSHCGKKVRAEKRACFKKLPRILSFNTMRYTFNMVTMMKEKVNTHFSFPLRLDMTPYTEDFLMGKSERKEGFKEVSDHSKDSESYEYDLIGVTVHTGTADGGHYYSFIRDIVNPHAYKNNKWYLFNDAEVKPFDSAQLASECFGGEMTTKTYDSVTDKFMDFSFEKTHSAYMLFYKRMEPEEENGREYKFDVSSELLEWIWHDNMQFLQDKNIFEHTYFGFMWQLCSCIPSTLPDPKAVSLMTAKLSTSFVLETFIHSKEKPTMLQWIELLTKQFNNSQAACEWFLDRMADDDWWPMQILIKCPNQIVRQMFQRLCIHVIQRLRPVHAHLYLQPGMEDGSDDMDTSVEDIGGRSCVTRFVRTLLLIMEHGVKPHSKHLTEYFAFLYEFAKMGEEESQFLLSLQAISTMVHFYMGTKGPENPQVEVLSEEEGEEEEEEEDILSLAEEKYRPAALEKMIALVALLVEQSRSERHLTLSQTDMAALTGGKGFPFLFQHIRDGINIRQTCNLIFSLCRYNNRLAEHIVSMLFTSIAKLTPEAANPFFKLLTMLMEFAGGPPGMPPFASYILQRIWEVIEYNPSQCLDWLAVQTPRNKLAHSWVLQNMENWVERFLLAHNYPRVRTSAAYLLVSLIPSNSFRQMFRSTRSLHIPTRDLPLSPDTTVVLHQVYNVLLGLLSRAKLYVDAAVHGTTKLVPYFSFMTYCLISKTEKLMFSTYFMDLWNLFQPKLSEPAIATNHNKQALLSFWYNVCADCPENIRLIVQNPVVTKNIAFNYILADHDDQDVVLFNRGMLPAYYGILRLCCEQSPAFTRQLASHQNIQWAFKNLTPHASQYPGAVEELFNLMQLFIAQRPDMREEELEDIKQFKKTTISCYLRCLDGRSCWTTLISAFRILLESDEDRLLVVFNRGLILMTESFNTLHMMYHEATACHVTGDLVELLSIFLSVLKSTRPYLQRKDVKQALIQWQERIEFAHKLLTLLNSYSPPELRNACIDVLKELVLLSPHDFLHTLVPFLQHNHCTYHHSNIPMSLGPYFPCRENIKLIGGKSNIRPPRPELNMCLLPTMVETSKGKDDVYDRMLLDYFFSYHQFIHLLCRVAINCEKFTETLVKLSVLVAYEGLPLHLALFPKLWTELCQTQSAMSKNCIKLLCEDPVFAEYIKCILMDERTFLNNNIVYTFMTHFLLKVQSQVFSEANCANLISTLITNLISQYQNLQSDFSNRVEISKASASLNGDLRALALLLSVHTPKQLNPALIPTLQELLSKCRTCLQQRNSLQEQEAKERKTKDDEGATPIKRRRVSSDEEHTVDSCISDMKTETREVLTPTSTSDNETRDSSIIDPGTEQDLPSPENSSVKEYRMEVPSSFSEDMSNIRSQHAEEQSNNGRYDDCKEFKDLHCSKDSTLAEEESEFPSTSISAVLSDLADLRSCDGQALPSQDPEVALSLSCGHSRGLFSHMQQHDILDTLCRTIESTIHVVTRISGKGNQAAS
How it was run: (§1)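 Labelled DUBs were enriched with NeutrAvidin, digested with LysC and trypsin, and run by diaPASEF LC-MS/MS. The labelling used Biotin-Ahx-Ub-VS at 0.5 µM final for 1 h on HEK293T lysate (495 µg per sample) previously treated in triplicate with fragment at 200 µM or vehicle for 3 h. Values are average log2 fragment/vehicle ratios by unpaired t-test on global-median-normalised Spectronaut quantities of proteins with ≥2 unique peptides.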

USP36 = biological target: T1, USP36 (UniProt Q9P275)
T1 sequence (whole entry): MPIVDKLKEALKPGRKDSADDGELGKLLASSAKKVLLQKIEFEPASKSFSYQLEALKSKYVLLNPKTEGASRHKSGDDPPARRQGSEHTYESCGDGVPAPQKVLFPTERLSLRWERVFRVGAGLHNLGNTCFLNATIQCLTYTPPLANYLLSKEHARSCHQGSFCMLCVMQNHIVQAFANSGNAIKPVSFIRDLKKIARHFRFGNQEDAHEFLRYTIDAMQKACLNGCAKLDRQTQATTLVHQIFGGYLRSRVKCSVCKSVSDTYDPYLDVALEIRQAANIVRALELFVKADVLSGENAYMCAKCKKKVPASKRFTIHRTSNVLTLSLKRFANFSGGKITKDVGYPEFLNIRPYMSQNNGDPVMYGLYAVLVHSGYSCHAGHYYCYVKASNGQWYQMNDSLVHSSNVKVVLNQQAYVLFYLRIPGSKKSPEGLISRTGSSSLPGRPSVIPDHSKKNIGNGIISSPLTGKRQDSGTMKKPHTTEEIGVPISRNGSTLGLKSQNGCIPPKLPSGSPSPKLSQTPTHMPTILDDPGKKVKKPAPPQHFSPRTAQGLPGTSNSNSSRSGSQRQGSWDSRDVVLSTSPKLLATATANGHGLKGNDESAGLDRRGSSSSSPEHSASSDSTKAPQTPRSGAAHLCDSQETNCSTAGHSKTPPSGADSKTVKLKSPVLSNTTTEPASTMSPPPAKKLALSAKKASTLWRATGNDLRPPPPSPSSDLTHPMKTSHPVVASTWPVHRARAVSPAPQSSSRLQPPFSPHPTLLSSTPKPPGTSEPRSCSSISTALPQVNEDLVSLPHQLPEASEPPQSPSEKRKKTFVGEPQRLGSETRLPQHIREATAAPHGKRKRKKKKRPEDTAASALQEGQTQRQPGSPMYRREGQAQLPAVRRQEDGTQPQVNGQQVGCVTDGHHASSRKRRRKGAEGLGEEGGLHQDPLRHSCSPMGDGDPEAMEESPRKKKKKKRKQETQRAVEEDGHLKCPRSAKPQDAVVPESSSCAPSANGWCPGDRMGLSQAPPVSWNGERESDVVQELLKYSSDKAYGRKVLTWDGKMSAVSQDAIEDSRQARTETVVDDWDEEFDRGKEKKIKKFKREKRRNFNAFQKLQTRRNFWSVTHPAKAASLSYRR
How it was run: as §1

USP38 = biological target: T2, USP38 (UniProt Q8NB14)
T2 sequence (whole entry): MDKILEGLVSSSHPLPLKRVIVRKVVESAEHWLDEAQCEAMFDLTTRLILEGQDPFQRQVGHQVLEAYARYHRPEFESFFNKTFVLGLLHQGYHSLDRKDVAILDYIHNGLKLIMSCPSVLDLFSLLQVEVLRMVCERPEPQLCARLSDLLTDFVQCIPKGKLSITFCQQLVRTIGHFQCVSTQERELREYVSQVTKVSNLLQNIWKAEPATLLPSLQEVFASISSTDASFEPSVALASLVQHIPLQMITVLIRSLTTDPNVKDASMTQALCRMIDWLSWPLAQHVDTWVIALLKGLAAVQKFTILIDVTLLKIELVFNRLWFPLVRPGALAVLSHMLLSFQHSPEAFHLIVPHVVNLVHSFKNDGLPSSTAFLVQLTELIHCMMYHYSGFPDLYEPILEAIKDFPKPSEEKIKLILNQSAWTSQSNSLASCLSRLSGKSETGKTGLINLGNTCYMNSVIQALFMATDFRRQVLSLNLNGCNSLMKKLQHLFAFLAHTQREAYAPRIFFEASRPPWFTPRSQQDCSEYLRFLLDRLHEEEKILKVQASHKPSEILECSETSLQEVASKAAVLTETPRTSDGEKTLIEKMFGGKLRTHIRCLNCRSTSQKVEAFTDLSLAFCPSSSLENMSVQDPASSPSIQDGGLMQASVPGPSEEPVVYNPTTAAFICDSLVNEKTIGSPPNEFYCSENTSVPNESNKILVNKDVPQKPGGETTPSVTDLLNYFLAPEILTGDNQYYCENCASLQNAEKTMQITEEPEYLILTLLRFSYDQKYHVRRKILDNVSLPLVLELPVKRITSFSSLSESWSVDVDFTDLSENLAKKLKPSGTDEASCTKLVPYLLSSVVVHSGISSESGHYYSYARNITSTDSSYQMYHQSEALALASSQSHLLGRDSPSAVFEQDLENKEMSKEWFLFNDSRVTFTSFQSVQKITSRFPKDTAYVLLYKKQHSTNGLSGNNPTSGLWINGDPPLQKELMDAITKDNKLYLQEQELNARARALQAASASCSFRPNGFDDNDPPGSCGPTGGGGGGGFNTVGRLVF
How it was run: as §1

USP39 = biological target: T3, USP39 (UniProt Q53GS9)
T3 sequence (whole entry): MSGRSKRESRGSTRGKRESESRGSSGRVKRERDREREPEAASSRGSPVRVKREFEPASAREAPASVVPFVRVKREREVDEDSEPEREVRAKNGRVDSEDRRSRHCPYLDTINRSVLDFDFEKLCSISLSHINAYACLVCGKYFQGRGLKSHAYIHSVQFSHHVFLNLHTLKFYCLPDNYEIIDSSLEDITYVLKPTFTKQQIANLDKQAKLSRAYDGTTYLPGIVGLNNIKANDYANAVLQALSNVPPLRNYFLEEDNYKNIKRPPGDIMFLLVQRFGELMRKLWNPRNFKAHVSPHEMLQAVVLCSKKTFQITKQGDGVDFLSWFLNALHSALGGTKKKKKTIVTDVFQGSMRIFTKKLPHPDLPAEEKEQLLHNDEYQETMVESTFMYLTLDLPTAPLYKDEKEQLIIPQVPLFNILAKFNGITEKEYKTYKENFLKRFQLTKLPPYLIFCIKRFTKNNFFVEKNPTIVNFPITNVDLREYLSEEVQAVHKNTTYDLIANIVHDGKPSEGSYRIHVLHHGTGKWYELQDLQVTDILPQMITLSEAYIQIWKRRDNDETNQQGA
How it was run: as §1

USP4 = biological target: T4, USP4 (UniProt Q13107)
T4 sequence (whole entry): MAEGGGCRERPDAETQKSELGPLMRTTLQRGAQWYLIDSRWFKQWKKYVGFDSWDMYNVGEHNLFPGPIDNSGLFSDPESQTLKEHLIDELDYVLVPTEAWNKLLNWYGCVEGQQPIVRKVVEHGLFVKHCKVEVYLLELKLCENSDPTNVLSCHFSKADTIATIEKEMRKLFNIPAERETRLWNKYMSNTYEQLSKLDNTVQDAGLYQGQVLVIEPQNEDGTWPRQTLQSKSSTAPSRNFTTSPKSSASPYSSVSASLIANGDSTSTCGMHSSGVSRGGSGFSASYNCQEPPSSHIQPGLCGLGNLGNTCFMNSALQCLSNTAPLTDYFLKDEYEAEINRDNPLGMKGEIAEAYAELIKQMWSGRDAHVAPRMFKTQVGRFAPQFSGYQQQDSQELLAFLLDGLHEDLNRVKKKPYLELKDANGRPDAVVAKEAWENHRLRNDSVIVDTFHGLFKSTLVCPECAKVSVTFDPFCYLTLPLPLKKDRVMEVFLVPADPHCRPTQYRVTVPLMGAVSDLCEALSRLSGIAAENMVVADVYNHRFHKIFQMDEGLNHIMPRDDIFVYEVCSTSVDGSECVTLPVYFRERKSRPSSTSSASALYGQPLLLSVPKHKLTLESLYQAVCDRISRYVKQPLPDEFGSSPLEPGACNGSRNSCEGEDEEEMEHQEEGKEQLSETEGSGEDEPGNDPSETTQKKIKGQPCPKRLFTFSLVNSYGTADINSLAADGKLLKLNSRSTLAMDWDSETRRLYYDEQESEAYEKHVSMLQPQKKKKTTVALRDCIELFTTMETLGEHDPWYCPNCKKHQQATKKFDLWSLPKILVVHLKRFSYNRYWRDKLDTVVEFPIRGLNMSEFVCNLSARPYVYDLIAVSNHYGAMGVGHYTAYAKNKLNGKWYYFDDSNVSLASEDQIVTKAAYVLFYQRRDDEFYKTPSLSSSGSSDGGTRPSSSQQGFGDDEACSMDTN
How it was run: as §1

Measured: log2 ratio of Biotin-Ahx-Ub-VS probe labelling

N#Cc1cnn(-c2ccccc2)c1NC(=O)CCl
inactive: USP34 0.0145 | USP36 -0.28 | USP38 -0.229 | USP39 -0.0134 | USP4 -0.24
